Hits are enriched below; roughly 18% of the tested compounds scored in any of these assays.
VP16 counter = VP16 counterscreen qHTS for inhibitors of ROR gamma transcriptional activity | 3.5% of 310,000 active | Potency, µM (doses to about 53.6 µM), inactives show at the top dose activity, negative = inhibition, usual class: inhibitors | Drosophila S2 Gal4-VP16 UAS-luciferase, luminescence, 20 h;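 further: Gal4-VP16 expression switched on by copper sulfate through the metallothionein promoter; potency means the concentration at half of the fitted maximal effect; nearly all actives have a fitted effect of over 50% in size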
LDHA inh = qHTS assay for inhibitors of human lactate dehydrogenase | L-lactate dehydrogenase A chain (Homo sapiens), P00338 | purified LDHA, NADH/diaphorase-resazurin fluorescence; hits give low values | activity change, % (values are at about 110 or 230 µM) | 0.15% of 480,000 active; in the data active means activity change below about -30%; inconclusive means mostly about -25% to -30%;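 further: plate controls were DMSO wells for no effect and wells without enzyme for full effect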
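Human LDH5 (2 nM) was incubated with 0.06 mM NADH and 0.2 mM pyruvate for 5 min at room temperature in Tris pH 7.4. Remaining NADH was coupled through diaphorase/resazurin, and resorufin fluorescence was read at 0 and 20 min.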
DT40 TDP1 no CPT = qHTS for Inhibitors of human tyrosyl-DNA phosphodiesterase 1 (TDP1): qHTS in cells in absence of CPT; DT40 Tdp1-/- hTDP1 cells, no CPT, ATP luminescence, 48 h; Potency, µM (highest dose often 46.2 µM), inactives show at the highest dose activity change, negative = growth inhibition, hits mostly inhibitors; 15% of 420,000 active; AID 686978, 2013; further: potency means the concentration at half of the fitted maximal effect; nearly all actives have a fitted effect of over 55% in size
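Chicken DT40 Tdp1-/- cells complemented with human TDP1, screened without camptothecin (DMSO vehicle only), 400 cells/well. Compounds pin-transferred, cells incubated at 37 °C for at least 48 hr. Growth read as ATP-dependent luminescence (CellTiter-Glo, 30 min at RT).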
IL-1B inflam inh = qHTS for Inhibitors of Inflammasome Signaling: IL-1-beta AlphaLISA Primary Screen. 4.7% of 360,000 active. THP-1 LPS/ATP IL-1B secretion, AlphaLISA, 16 h; hits give low values. activity change, % at 57.5 µM; in the data active means activity change below about -50%; inconclusive means mostly about -30% to -49%
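THP-1 cells pretreated 1 hr with compounds (up to 57.5 uM final), then stimulated with LPS (250 ng/mL final) plus ATP (1.25 mM final); secreted IL-1B measured by AlphaLISA after 16 hr, decreased signal indicating inhibition.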
RORg inh = qHTS for inhibitors of ROR gamma transcriptional activity. Drosophila S2 Gal4-RORgamma UAS-luciferase reporter, 20 h. Potency, µM (titrated, usually from 53.6 µM), without a hit: top-dose activity change, negative = inhibition, hits mostly inhibitors. 5.4% of 310,000 active; further: potency means the concentration at half of the fitted maximal effect; nearly all actives have a fitted effect of over 60% in size
Target sequence (P51450 whole entry, looked up, the tested form may be a part): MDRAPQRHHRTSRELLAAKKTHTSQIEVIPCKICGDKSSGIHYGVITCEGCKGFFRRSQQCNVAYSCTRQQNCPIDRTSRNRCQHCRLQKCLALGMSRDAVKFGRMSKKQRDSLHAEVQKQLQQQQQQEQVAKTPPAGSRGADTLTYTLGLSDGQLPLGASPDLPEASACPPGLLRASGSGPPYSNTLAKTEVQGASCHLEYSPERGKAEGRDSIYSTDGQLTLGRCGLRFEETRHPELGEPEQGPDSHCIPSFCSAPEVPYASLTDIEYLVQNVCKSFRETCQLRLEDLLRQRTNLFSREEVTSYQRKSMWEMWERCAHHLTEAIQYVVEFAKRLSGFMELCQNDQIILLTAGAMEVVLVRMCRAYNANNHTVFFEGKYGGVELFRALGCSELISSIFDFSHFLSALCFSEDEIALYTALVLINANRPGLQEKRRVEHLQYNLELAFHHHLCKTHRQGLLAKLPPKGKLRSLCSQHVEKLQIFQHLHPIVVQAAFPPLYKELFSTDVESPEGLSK
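ROR gamma transcriptional activity was tracked as Gal4-UAS luciferase output in stably transfected Drosophila Schneider cells, with compound added 1 hr before 700 uM copper sulfate induction and a 20 hr ambient-temperature incubation.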
TDP1 cell CPT = qHTS for Inhibitors of human tyrosyl-DNA phosphodiesterase 1 (TDP1): qHTS in cells in presence of CPT; chicken DT40 Tdp1-/-;hTDP1 cells + 20 nM CPT, ATP luminescence, 48 h; Potency, µM (highest dose often 46.2 µM), for inactives: at the highest dose activity change, negative = growth inhibition, actives largely listed as inhibitors; 12% of 420,000 active; further: potency means the concentration at half of the fitted maximal effect; nearly all actives have a fitted effect of over 55% in size
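Chicken DT40 Tdp1-/- cells stably complemented with human TDP1 were seeded at 400 cells/well in medium containing 20 nM camptothecin, exposed to pin-transferred compounds, and grown at 37 °C for at least 48 hr. Viability was read as ATP luminescence.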
Active calls of the source: *; ! = not active in a repeat. Unless noted, the call rests on the fitted dose curve; in most records, active means well fitted curve in the direction sought with a large enough effect; inconclusive means small, poorly fitted or top-dose-only effect, or another doubt; inactive means no such curve, though single readings can be large; an effect the other way counts as inactive or inconclusive. Unless noted, on the % scale 0 is the no-effect control and ±100 the full control effect.

What do the screens show for `CCc1nnc2c(N3CCN(c4cccc(C(F)(F)F)c4)CC3)nc3ccccc3n12`?
LDHA inh: -11; DT40 TDP1 no CPT: 21µM*; TDP1 cell CPT: 21µM*

Results for COc1ccc(-n2cc(CNCc3cccnc3)c(-c3cccc(F)c3)n2)cc1 ?
VP16 counter: -8%; LDHA inh: -2; DT40 TDP1 no CPT: inconclusive; IL-1B inflam inh: inconclusive; RORg inh: 9%; TDP1 cell CPT: inconclusive

Results for Cc1ccc(C(=O)c2oc3ccccc3c2N)cc1 ?
VP16 counter: 20%; LDHA inh: -6; DT40 TDP1 no CPT: inconclusive; IL-1B inflam inh: -10; RORg inh: 37%; TDP1 cell CPT: 16µM*

What do the screens show for `COc1ccc2sc(N(CCCN(C)C)C(=O)c3ccc(S(=O)(=O)N(C)Cc4ccccc4)cc3)nc2c1`?
LDHA inh: -2; DT40 TDP1 no CPT: 15µM*; IL-1B inflam inh: -93*; TDP1 cell CPT: inconclusive

How did CCOc1ccc2nc(N3CCCC(C(=O)NC4CCCC4)C3)sc2c1 (stereo not given) do in these assays?
VP16 counter: -8%; LDHA inh: -4; DT40 TDP1 no CPT: 21µM*; IL-1B inflam inh: 19; RORg inh: -9%; TDP1 cell CPT: inconclusive

Results for CC(C)CNC(=O)COC(=O)c1cccc(F)c1 ?
LDHA inh: -14

What do the screens show for `Cc1[nH]n(-c2ccccc2)c(=O)c1N=Nc1ccccc1O`?
VP16 counter: 4.5µM*; LDHA inh: -6; DT40 TDP1 no CPT: 0.41µM*; IL-1B inflam inh: 124; RORg inh: 2µM*; TDP1 cell CPT: 0.52µM*

What do the screens show for `COc1ccc(CN2C(=O)N(c3ccc(F)cc3)C(=O)C2CC(=O)Nc2ccccc2)cc1` (stereo not given)?
LDHA inh: -7; DT40 TDP1 no CPT: 13µM*; TDP1 cell CPT: 13µM*

What do the screens show for `COCCCNC(=S)N/N=C/c1ccc(O)cc1O`?
VP16 counter: -26%; LDHA inh: 3; DT40 TDP1 no CPT: inconclusive; RORg inh: -37%; TDP1 cell CPT: inconclusive

What do the screens show for `COc1ccc(-c2cc(NC(C)=O)c3ncc(-c4ccc(F)cc4)n3c2)cc1OC`?
LDHA inh: 6; DT40 TDP1 no CPT: 15µM*; IL-1B inflam inh: -18; TDP1 cell CPT: 23µM*

What do the screens show for `CC(=O)NNC(=S)NCc1ccccc1`?
LDHA inh: -5

Results for COc1ccc(-c2cc(NC(C)=O)c3ncc(-c4cccc(C(F)(F)F)c4)n3c2)c(OC)c1 ?
LDHA inh: 7; DT40 TDP1 no CPT: inconclusive; IL-1B inflam inh: -5; TDP1 cell CPT: inconclusive

Results for C(=C\c1ccccc1)/CN1CCN(C(c2cccs2)c2nnnn2C2CCCC2)CC1 (stereo not given) ?
LDHA inh: 1; DT40 TDP1 no CPT: inconclusive; IL-1B inflam inh: -23; TDP1 cell CPT: inconclusive

How did CC(=O)c1ccc(OCc2ccc(Cl)cc2Cl)cc1 do in these assays?
LDHA inh: 0

What do the screens show for `O=C(CSc1nnc(COc2ccccc2)o1)NCCc1ccccc1`?
VP16 counter: 0%; LDHA inh: -7; DT40 TDP1 no CPT: 7.3µM*; IL-1B inflam inh: 0; RORg inh: -17%; TDP1 cell CPT: 8.2µM*

What do the screens show for `COC1=C2C[C@H](C)C[C@H](OC)[C@@H](O)[C@@H](C)C=C(C)[C@H](OC(N)=O)[C@@H](OC)C=CC=C(C)C(=O)NC(=CC1=O)C2=O`?
LDHA inh: 18; DT40 TDP1 no CPT: 0.025µM*; TDP1 cell CPT: 0.079µM*

What do the screens show for `c1ccc(-c2ccc(CN3CCSCC3)cc2)cc1`?
VP16 counter: 23%; LDHA inh: -9; DT40 TDP1 no CPT: -24%; IL-1B inflam inh: -26; RORg inh: inconclusive; TDP1 cell CPT: inconclusive

What do the screens show for `COc1cc2cc(C(=O)NCCc3c[nH]c4ccccc34)c(N)nc2cc1OC`?
LDHA inh: 5; DT40 TDP1 no CPT: 16µM*; IL-1B inflam inh: inconclusive; TDP1 cell CPT: inconclusive

How did COC(=O)C(=O)CC(=O)c1ccc(N2CCOCC2)cc1 do in these assays?
LDHA inh: 12

What do the screens show for `CC(C)C(=O)N1CCN(Cc2coc(-c3ccc(Cl)cc3)n2)CC1`?
LDHA inh: -19

Results for Cc1nnc(N/N=C/c2cccc(OCc3ccc(Cl)c(Cl)c3)c2)n1N ?
VP16 counter: inconclusive; LDHA inh: 48; DT40 TDP1 no CPT: inconclusive; IL-1B inflam inh: -84*; RORg inh: inconclusive; TDP1 cell CPT: inconclusive

Results for Cn1nccc1NC(=O)Nc1cccc(Cl)c1 ?
VP16 counter: -8%; LDHA inh: -3; DT40 TDP1 no CPT: -19%; IL-1B inflam inh: -1; RORg inh: 15%; TDP1 cell CPT: 15%

How did S=c1[nH]nc(COc2ccc(Cl)cc2)n1C1CCCCC1 do in these assays?
VP16 counter: 0.79µM*; LDHA inh: -9; DT40 TDP1 no CPT: inconclusive; IL-1B inflam inh: 19; RORg inh: 1.1µM*; TDP1 cell CPT: inconclusive

Results for Cc1cccc(Cn2c(NCc3ccco3)nc3c2c(=O)[nH]c(=O)n3C)c1 ?
LDHA inh: 9

What do the screens show for `CCN(CC(=O)Nc1ccc(NC(C)=O)cc1)C(=O)/C=C/c1ccco1`?
LDHA inh: -4; DT40 TDP1 no CPT: 0%; IL-1B inflam inh: 4; TDP1 cell CPT: -28%

How did CCc1ccc2c(c1)N(CC(C)CN(C)C)c1ccccc1S2 (stereo not given) do in these assays?
DT40 TDP1 no CPT: 15µM*; TDP1 cell CPT: inconclusive

Results for CCCNc1nc2ccccc2c(=O)[nH]1 ?
VP16 counter: 0%; LDHA inh: -9; DT40 TDP1 no CPT: 21µM*; IL-1B inflam inh: -69*; RORg inh: 6%; TDP1 cell CPT: 12µM*

What do the screens show for `COC(=O)c1ccccc1NC(=O)CCc1c(C)nc2cc(-c3ccc(Cl)cc3)nn2c1C`?
LDHA inh: -2; DT40 TDP1 no CPT: inconclusive; TDP1 cell CPT: inconclusive

Bioassay records deposited in PubChem BioAssay by National Center for Advancing Translational Sciences (NCATS).
